Experimental data published in PubChem BioAssay (NCATS).
A number with no mark means an inactive call. Records with an inconclusive call do not appear. The source made the active and inactive calls. Unless noted, calls come from the whole dose curve; as a rule, active = well fitted curve in either direction with a large enough effect (not every such curve was filed as active); inconclusive = small, poorly fitted or top-dose-only effect, or another doubt; inactive = flat fitted curve, though single readings scatter.

Key:
[1] = target: Lysosomal acid glucosylceramidase (Homo sapiens) (UniProt P04062); assay: Glucocerebrosidase-p2 (AID 348; in the data active = potency below about 10 µM; note: potency is the fitted concentration of half-maximal effect); details: purified GBA, blue fluorogenic substrate, 40 min
Procedure, shortened: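 Normal human glucocerebrosidase (0.2 nM) with blue fluorogenic substrate (80 uM final) in citrate/phosphate pH 5.9 with 10mM sodium taurocholate, 0.01% tween-20; 40 min RT, NaOH/glycine stop; fluorescence Ex 365/Em 440; AC50 from a titration from 0.6 nM upwards.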

[2] = AP1 Signaling Pathway (AID 357); details: ME-180 AP-1-bla reporter, EGF-induced, beta-lactamase ratio, 5 h; at 7.69 µM (top of the series) unless noted; note: % is set by controls: 0 for no effect and ±100 for the full control effect
Procedure, shortened: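 ME-180 cells with beta-lactamase reporter under AP-1 response element, stimulated with EC50 EGF; compounds tested in titration series, 5 h at 37 °C. CCF4 substrate added 2.5 h at room temperature; 460/530 nm emission ratio gave %activity and AC50.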

[3] = target: Cytochrome P450 1A2 (Homo sapiens) (UniProt P05177); assay: p450-cyp1a2 (AID 410; calls by dose curve; note: potency is the fitted concentration of half-maximal effect;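 for activity change, negative = inhibition: -100% = full effect of reference inhibitor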); details: recombinant CYP1A2, luciferin-ME demethylation, luminescence; series mostly up to 11.4 µM
Procedure, shortened: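 20nM CYP1A2, 100uM Luciferin-ME (=Km), 100mM KPO4; cpd 10 min RT; +NADPH regen, 60 min RT; stop/detect 20 min; luminescence. Normalized to furafylline 57 uM = full inhibition.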

[4] = NFAT Signaling Pathway (AID 444); details: Jurkat NFAT-bla M1, carbachol, beta-lactamase ratio, 5 h; at 7.69 µM (top of the series) unless noted;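 note: carbachol stimulus at about its EC50 of 1 µM final; % is set by controls: 0 for no effect and ±100 for the full control effect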
Procedure, shortened: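 Jurkat cells carrying an NFAT-driven β-lactamase reporter and co-transfected muscarinic M1 receptor were treated with compound plus carbachol (1 uM final, an EC50 level) for 5 h at 37 °C. CCF4 loading followed for 1 h at RT; 460/530 nm ratio gave %activity.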

[5] = Stat Signaling Pathway (AID 446); details: ME-180 (cervical carcinoma) SIE beta-lactamase reporter, IL-6 stimulated, 5 h; at 7.69 µM (top of the series) unless noted;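 note: ME-180 cervical cancer cells given 40 pM IL-6 alongside compound; SIE-controlled beta-lactamase reporter measured as 460/530 nm FRET emission ratio; % is set by controls: 0 for no effect and ±100 for the full control effect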
Procedure, shortened: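 Emission at 460 and 530 nm (excitation 405 nm) reports SIE-controlled beta-lactamase in ME-180 cells. Cells received compound with 40 pM IL-6 for 5 hrs at 37 C; data scaled between 300 pM IL-6 and 125 nM JAK-inhibitor controls.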

[6] = target: Glucocorticoid receptor (Homo sapiens) (UniProt P04150); assay: GR-GFP Redistribution (AID 450;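 active = compounds whose dose series gives a full or clear partial fitted curve of increased nuclear translocation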; note: potency is the fitted concentration of half-maximal effect); details: U2OS GR-GFP nuclear translocation, laser cytometry, 2 h
[7] = target: Glucocorticoid receptor (Homo sapiens) (UniProt P04150); assay: GR-EFC Redistribution (AID 451; calls by dose curve; note: potency is the fitted concentration of half-maximal effect); details: CHO-K1 GR-EFC translocation, beta-gal luminescence, 2 h
Procedure, shortened: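 CHO-K1 cells stably expressing nuclear-localized β-gal enzyme acceptor and GR fused C-terminally to the enzyme donor fragment; ligand-driven nuclear translocation restores β-gal by complementation. Compounds titrated up to 46 uM final, 2 h at 37 °C; luminescence read.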

[8] = target: Mitogen-activated protein kinase 10 (Mus musculus) (UniProt Q61831); assay: JNK3 AlphaScreen Assay (AID 530); details: JNK3 lysate, c-Jun phosphorylation; series mostly up to 11.4 µM;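 note: kinase came from lysate of stimulated human HepG2 cells; signal reports phosphorylation of biotinylated GST-cJun 1-79 at Ser73 with 10 µM ATP; % is set by controls: 0 for no effect and ±100 for the full control effect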
Procedure, shortened: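 Biotinylated GST-cJun(1-79) served as substrate for JNK3 in HepG2 lysates stimulated with IL-1beta and TNF-alpha. ATP was 10 uM final, pH 7.6. Ser73 phosphorylation was quantified by AlphaScreen (680 nm excitation).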

[9] = target: 3',5'-cyclic-AMP phosphodiesterase 4B (Homo sapiens) (UniProt Q07343); assay: qHTS Assay for Inhibitors of PDE-IV (AID 607; active = well fitted activation curve with a large enough effect in the main read-out, with a control signal flat, not every such curve was filed as active; note: % of control where 0% means no effect); details: HEK293 ACTOne CNG channel cells, membrane potential fluorescence; series mostly up to 22.9 µM
Procedure, shortened: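 The readout is membrane depolarisation from a cAMP-sensing CNG channel, detected with a potential dye at ex 535/em 590. Cells were HEK293-derived (endogenous PDE-IV) at 1000 cells/well, titrated up to 22.9 uM final.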

[10] = target: Cytochrome P450 2C19 (Homo sapiens) (UniProt P33261); assay: qHTS Assay for Inhibitors and Substrates of Cytochrome P450 2C19 (AID 899; active = well fitted inhibition curve with a large enough effect; note: nearly all actives have a fitted effect of over 60% in size; note: potency is the fitted concentration of half-maximal effect); details: recombinant CYP2C19, luciferin-H EGE luminescence; series mostly up to 11.4 µM
Procedure, shortened: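 Human CYP2C19 (5nM) with Luciferin-H EGE at 10uM (its KM) in 50mM KPO4 was preincubated with compound for 10 min at 37C. NADPH regeneration started a 60 min 37C reaction. Luciferin was read by luminescence, normalized to 57uM ketoconazole.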

Chain of Cytochrome P450 1A2 (Homo sapiens) (P05177 whole entry, looked up): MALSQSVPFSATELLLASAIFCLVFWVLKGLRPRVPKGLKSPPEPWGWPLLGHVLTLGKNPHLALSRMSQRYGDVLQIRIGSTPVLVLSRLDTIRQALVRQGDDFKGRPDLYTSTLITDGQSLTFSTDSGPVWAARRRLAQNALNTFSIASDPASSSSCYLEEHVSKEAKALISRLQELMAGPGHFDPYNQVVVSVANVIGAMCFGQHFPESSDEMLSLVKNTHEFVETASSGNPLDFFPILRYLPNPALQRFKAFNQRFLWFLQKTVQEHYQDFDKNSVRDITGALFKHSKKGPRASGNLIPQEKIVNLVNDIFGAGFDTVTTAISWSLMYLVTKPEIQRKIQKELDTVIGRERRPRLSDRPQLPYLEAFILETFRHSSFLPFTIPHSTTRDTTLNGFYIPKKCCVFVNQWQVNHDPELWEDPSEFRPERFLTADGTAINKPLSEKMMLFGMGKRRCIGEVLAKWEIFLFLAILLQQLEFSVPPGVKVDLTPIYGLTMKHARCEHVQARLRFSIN
Chain of Glucocorticoid receptor (Homo sapiens) (P04150 whole entry, looked up, the tested form may be a part): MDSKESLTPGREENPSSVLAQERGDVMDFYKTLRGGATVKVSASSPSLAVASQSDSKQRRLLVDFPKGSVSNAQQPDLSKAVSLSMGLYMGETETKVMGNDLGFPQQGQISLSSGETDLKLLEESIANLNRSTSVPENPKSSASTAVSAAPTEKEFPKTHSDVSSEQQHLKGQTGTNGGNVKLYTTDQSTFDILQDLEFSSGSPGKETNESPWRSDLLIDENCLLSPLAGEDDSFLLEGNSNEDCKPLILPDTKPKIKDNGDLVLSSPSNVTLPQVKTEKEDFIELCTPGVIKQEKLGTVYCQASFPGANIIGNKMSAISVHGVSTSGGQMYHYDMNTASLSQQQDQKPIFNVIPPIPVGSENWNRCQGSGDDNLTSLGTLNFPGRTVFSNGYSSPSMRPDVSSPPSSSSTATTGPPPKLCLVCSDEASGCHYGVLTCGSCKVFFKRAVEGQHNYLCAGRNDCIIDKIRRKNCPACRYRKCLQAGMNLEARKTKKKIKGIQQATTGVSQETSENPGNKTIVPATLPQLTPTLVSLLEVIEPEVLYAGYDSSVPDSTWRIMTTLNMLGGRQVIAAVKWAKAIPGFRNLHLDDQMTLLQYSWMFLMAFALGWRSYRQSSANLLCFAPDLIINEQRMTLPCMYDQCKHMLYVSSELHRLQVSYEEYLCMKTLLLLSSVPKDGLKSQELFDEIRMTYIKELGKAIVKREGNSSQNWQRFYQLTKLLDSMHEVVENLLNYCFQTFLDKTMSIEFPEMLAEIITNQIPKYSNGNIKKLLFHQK
Chain of 3',5'-cyclic-AMP phosphodiesterase 4B (Homo sapiens) (Q07343 whole entry, looked up): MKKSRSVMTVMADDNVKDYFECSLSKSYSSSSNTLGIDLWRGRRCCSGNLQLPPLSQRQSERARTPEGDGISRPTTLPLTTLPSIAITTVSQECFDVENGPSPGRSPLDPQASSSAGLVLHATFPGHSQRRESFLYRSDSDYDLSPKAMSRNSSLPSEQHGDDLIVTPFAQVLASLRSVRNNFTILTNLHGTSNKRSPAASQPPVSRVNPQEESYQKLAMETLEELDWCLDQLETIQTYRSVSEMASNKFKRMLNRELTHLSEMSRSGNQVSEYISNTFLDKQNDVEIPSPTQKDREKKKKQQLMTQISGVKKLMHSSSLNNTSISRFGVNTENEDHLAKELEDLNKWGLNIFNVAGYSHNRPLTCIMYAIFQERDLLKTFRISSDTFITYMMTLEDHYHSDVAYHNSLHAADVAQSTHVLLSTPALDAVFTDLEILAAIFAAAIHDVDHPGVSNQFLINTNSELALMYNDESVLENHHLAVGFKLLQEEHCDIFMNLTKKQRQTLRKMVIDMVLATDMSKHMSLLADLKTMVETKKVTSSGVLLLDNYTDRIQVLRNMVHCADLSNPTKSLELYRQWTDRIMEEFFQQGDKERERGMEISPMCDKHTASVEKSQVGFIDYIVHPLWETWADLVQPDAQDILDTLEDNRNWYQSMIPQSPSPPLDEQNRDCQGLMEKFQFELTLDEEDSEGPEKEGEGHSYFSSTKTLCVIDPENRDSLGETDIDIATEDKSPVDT
Chain of Cytochrome P450 2C19 (Homo sapiens) (P33261 whole entry, looked up): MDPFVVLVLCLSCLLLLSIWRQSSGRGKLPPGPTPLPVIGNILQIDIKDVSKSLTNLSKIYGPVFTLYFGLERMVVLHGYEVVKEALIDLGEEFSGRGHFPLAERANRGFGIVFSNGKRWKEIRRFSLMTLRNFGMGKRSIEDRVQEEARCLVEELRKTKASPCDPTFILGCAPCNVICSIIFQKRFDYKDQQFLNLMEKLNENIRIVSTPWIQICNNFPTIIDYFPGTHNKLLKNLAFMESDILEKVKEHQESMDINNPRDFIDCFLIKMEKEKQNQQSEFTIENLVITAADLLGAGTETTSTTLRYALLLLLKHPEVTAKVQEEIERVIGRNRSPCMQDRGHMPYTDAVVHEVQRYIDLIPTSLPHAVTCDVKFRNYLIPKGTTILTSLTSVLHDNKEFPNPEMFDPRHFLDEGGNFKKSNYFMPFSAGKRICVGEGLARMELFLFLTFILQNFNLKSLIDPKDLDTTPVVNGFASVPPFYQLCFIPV
Chain of Lysosomal acid glucosylceramidase (Homo sapiens) (P04062 whole entry, looked up): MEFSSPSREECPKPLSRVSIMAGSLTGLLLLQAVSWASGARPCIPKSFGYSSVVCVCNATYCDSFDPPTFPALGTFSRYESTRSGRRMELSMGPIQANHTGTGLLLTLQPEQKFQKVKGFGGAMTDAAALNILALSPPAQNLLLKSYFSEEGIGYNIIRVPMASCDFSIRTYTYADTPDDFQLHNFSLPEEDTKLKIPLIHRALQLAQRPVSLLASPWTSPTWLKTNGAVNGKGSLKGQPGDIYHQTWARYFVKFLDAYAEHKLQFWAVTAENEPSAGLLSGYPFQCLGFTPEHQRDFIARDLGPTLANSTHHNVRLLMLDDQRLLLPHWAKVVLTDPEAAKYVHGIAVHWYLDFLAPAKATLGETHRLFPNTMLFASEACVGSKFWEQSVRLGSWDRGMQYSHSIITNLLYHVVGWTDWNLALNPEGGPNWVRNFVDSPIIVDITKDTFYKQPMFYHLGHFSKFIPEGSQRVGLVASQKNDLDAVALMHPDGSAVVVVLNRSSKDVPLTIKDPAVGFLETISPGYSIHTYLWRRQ

Structure (SMILES) | Potency [1] [µM] | activity change, negative = inhibition [2] [%] | Potency [3] | activity change, negative = inhibition [4] [%] | activity, negative = inhibition [5] [%] | Potency [6] [µM] | Potency [7] [µM] | Potency [8] | Potency [9] | Potency [10] | activity change, negative = inhibition [3]
Nc1ccc2[nH]cc(CCC(=O)O)c2c1 | > 11.4 | 4.94 | inactive | 4.67 | 6.65 | > 46 | > 9.22 | inactive | inactive | inactive | 
CC(C)(C)COS(=O)OCC(C)(C)C | > 11.4 | -7.58 | inactive | 3.4 | 13.1 | > 46 | > 9.22 | inactive | inactive | inactive | 
Cc1ccc([C@@]2(C)CC/C(=N/N=C3\CC[C@](C)(c4ccc(C)c(C)c4)c4cc(C)c(C)cc43)c3cc(C)c(C)cc32)cc1C | > 11.4 | 5.94 | inactive | 7.12 | 4.03 | > 46 | > 9.22 | inactive | inactive | inactive | 
Oc1ccccc1C(Sc1nc2ccccc2s1)Sc1nc2ccccc2s1 | > 11.4 | 10.8 | 1.26 µM (active) | 5.9 | -11.5 | > 46 | > 9.22 | inactive | inactive | 3.16 µM (active) | 
C[N+](C)(C)c1nc(N)nc2c1ncn2[C@H]1O[C@@H](CO)[C@@H](O)[C@H]1O | > 11.4 | 6.27 |  | 2.16 | -3.17 | > 46 | > 9.22 | inactive | inactive | inactive | -4.9% [at 2.29 µM]
CC(C)CNc1nc(N)[nH]c(=O)c1NC=O | > 11.4 | 9 | inactive | -1.94 | 7.03 | > 46 | > 9.22 | inactive | inactive | inactive | 
C=C1CCO[C@@]2([C@H](O)[C@@](C)(O)CO)NC(=O)[C@]1(O)NC2=O | > 11.4 | 5.8 |  | -4.59 | 2.56 | > 46 | > 9.22 | inactive | inactive | inactive | -4% [at 2.29 µM]
CC[C@@H]1CC(=O)N(SC[C@H](N)C(=O)O)C1=O | > 11.4 | 1.56 | inactive | 12.4 | 1.84 | > 46 | > 9.22 | inactive | inactive | inactive | 
Cn1c(=O)c2[nH]c(CCCCC(=O)O)nc2n(C)c1=O | > 11.4 | 1.28 | 0.794 µM (active) | 6.73 | 1.27 | > 46 | > 9.22 | inactive | inactive | inactive | 
O=C(O)CC1(CC(=O)O)Nc2ccccc2SC1=O | > 11.4 | -1.59 |  | 5.68 | 2.07 | > 46 | > 9.22 | inactive | inactive | inactive | 2% [at 2.29 µM]
N#CC(C#N)=CNCCN1CCN(C=C(C#N)C#N)CC1 | > 11.4 | 2.96 |  | 2.39 | 3.44 | > 46 | > 9.22 | inactive | inactive | inactive | -15.5% [at 2.29 µM]
CN1CCc2nc(N)nc(-c3nc(N)nc4c3CN(C)CC4)c2C1 | > 11.4 | 1.73 |  | 7.63 | 4.69 | > 46 | > 9.22 | inactive | inactive | inactive | -3.9% [at 2.29 µM]
Clc1ccc(-c2nnc(-c3cccc4ccccc34)o2)cc1Cl | > 11.4 | -2.21 | 2 µM (active) | 18.6 | 10.3 | > 46 | > 9.22 | inactive | inactive | inactive | 
O=C(C[C@@H](c1ccccc1)N1CCCCC1)c1ccccc1 | > 11.4 | 2.69 | 1.26 µM (active) | 5.6 | -14.9 | > 46 | > 9.22 | inactive | inactive | 2.51 µM (active) | 
